Shown is part of a subset that was picked to be rich in hits.
Pin1 inhibitor: blocks the human prolyl isomerase Pin1. Q13526. Pin1 FP peptide displacement, HiFluor488, 10 min. Potency, µM (highest dose often 115 µM), without a hit: at the top dose activity, negative = inhibition, usual class: inhibitors. 0.009% of 390,000 active. AID 504891; active = well fitted inhibition curve with a large enough effect in the polarisation, with a control signal flat, not every such curve was filed as active; inconclusive = small, poorly fitted or top-dose-only effect, or effect the other way, or a change in a side signal; inactive = no such curve, though single readings can be large or run the other way; the % refers to the polarisation; note: potency is the fitted concentration of half-maximal effect; % is set by controls: 0 for no effect and ±100 for the full control effect
Target sequence (Q13526 whole entry, looked up): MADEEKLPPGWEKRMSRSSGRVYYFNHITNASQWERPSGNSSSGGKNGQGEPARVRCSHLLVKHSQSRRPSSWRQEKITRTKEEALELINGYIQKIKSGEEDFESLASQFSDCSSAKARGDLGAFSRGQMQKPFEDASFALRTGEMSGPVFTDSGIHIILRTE
Tb PFK inh-1: blocks T. brucei phosphofructokinase; O15648; T. brucei PFK, ADP-Glo luminescence; Potency, µM (doses to about 57.5 µM), for inactives: at the highest dose activity, negative = inhibition, actives largely listed as inhibitors; 0.17% of 330,000 active; AID 485367;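 note: potency is the fitted concentration of half-maximal effect; 0% = uninhibited 1x PFK enzyme wells and -100% = no-enzyme wells; nearly all actives have a fitted effect of over 60% in size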
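Activity is normalized to no-enzyme wells (full inhibition) and 1.25 nM enzyme wells (no inhibition). Reaction: 0.5 mM F6P, 0.1 mM ATP, 45 min RT, ADP-Glo luminescence; concentration-response curves fitted and classed by quality.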
PI5P4K alpha inh: blocks human PI5P4K alpha kinase activity; PI5P4Kalpha enzyme, ADP-Glo luminescence, 60 min; stronger effect = lower value; P48426; 1.2% of 330,000 active; max response, %; AID 652105; active = max response of -50% or lower; inconclusive = between -30% and -50%; inactive = -30% or higher; note: value at the top dose of about 77 µM; % is set by controls: 0 for no effect and ±100 for the full control effect
Target sequence (P48426 whole entry, looked up): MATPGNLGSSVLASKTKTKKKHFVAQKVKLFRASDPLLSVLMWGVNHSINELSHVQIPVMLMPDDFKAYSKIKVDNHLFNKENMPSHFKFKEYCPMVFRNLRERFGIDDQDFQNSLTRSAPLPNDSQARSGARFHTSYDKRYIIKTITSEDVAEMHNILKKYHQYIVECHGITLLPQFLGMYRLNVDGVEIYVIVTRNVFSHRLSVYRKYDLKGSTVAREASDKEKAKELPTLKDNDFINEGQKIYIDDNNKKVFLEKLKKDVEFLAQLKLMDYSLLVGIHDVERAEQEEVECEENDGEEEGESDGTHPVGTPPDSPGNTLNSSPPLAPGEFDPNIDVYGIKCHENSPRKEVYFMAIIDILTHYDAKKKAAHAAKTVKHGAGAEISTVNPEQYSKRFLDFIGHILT
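Human PI5P4Kalpha with substrate in 0.038 M HEPES pH 7.4, 0.28 mM EGTA, 0.1% CHAPS, 5% DMSO; reaction started with 5 microM ATP (final), 60 min at room temperature. ADP formed read by ADP-Glo luminescence.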
Tb PGK inh: T. brucei PGK inhibition; P07378; PGK/GAPDH coupled, Kinase-Glo luminescence, 60 min; Potency, µM (series often up to 57.5 µM), for the others: at the highest dose activity change, negative = inhibition, hits mostly inhibitors; 0.043% of 380,000 active; AID 602233; note: potency is the fitted concentration of half-maximal effect; % is set by controls: 0 for no effect and ±100 for the full control effect; nearly all actives have a fitted effect of over 60% in size
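Luminescent ATP detection (Kinase-Glo Plus) follows a 60-minute room-temperature incubation, with wells lacking PGK as controls. Buffer: 100 mM TEA (pH 7.6), 5 mM MgCl2, 0.01% Tween-20. Coupling enzyme GAPDH (100 nM final) supplies unstable 1,3-BPG in-well.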
PI4K2A block: PI4K2A (human) kinase inhibition; activity change, negative = inhibition, % at 76.9 µM; 0.13% of 420,000 active; purified PI4K2A, ADP-Glo luminescence, 1 h; stronger effect = lower value; Q9BTU6; in the data active = activity change below about -50%; inconclusive = mostly about -30% to -49%;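 note: -100% = wells without enzyme as full effect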
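ADP-Glo luminescence measured ADP generated by PI4K2A enzyme (4 ug/mL before mixing) with 1.2 mM PI substrate (pre-mix) and 300 microM ATP (pre-mix). Tris pH7.5 buffer with MgCl2, Triton X-100; 1 h reaction at ambient temperature.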
TbPFK ATP: inhibits T. brucei PFK measured by ATP depletion; AID 504636; Potency, µM (series often up to 57.5 µM), for the others: top-dose inhibition; Tb PFK enzyme, ATP depletion, Kinase-Glo Plus luminescence; 47% of 1,100 active; shares compounds with Tb PFK inh-1; calls by dose curve; note: potency is the fitted concentration of half-maximal effect; nearly all actives have a fitted effect of over 60% in size
Tb PFK inh-2: T. brucei PFK enzyme inhibition, hit validation; Potency, µM (top dose mostly 57.5 µM), for inactives: at the highest dose activity change, negative = inhibition, most hits filed as inhibitors; shares compounds with Tb PFK inh-1; 41% of 1,100 active; purified T. brucei PFK, ADP-Glo luminescence, 45 min;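 note: potency is the fitted concentration of half-maximal effect; plate controls were full PFK enzyme control for no effect and no enzyme control for full effect; nearly all actives have a fitted effect of over 60% in size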
Numbers without * were called inactive. Unless noted, calls come from the whole dose curve; as a rule, active = well fitted curve in the direction sought with a large enough effect; inconclusive = small, poorly fitted or top-dose-only effect, or another doubt; inactive = no such curve, though single readings can be large; an effect the other way counts as inactive or inconclusive.

O=c1c2ccccc2sn1-c1cc(S(=O)(=O)N2CCOCC2)ccc1N1CCCC1 was read as Pin1 inhibitor 11%, Tb PFK inh-1 9.5µM*, Tb PGK inh -7%, PI4K2A block -7, TbPFK ATP inconclusive and Tb PFK inh-2 inconclusive.
COc1ccc(Br)cc1CN1CCN(CCO)CC1 was read as Pin1 inhibitor 5%, Tb PFK inh-1 -2%, Tb PGK inh 5% and PI4K2A block 4.
For O=C(NCCCN1CC1)Nc1cccc2ccccc12 the results were Pin1 inhibitor -3%, PI5P4K alpha inh 10, Tb PGK inh inactive and PI4K2A block 6.
Screening O=C(Nc1ccc(Cl)cc1)Nc1ccc(S(=O)(=O)Nc2ncccn2)cc1 returned Pin1 inhibitor -4%, Tb PFK inh-1 15µM*, PI5P4K alpha inh -12, Tb PGK inh -2%, PI4K2A block -8, TbPFK ATP 8.5µM* and Tb PFK inh-2 27µM*.
Screening O=C(O)Cc1ccc(NC(=O)Nc2ccc(Br)cc2)cc1 returned Pin1 inhibitor -4%, Tb PFK inh-1 inconclusive, PI5P4K alpha inh -1, Tb PGK inh 2%, PI4K2A block -2, TbPFK ATP 12µM* and Tb PFK inh-2 24µM*.
For CC(C)NCC(O)c1ccc(N)c(C#N)c1 (stereo unspecified) the results were PI4K2A block 4.
`CC(=O)[C@H]1[C@H]([C@H](O)[C@H](O)CO)O[C@](O)(C(=O)O)C[C@@H]1O` gave Pin1 inhibitor 0%, Tb PFK inh-1 1.7µM*, PI5P4K alpha inh -3, Tb PGK inh -10%, PI4K2A block -3, TbPFK ATP inconclusive and Tb PFK inh-2 -16%.
CC(C)(C)c1cc(C(=S)N2CCN(CCO)CC2)cc(C(C)(C)C)c1O was read as Pin1 inhibitor 4%, Tb PFK inh-1 30µM*, Tb PGK inh -2%, PI4K2A block 4, TbPFK ATP 12µM* and Tb PFK inh-2 24µM*.
`O=c1cc(-c2ccc(O)c(O)c2)oc2c(C3O[C@H](CO)[C@@H](O)[C@H](O)[C@H]3O)c(O)cc(O)c12` (stereo partly specified) gave Pin1 inhibitor inconclusive, Tb PFK inh-1 -3%, PI5P4K alpha inh -23, Tb PGK inh 5% and PI4K2A block -2.
Screening ClC1=C(Cl)[C@]2(Cl)[C@@H]3[C@@H]4C[C@@H]([C@H]5O[C@@H]45)[C@@H]3[C@@]1(Cl)C2(Cl)Cl returned PI4K2A block inactive.
O=C(CCCCl)c1ccc(F)cc1 was read as PI4K2A block -6.
`COc1ccc(S(=O)(=O)N2CCOCC2)cc1NC(=O)COC(=O)Cc1ccccc1` gave Pin1 inhibitor -4%, Tb PFK inh-1 -1%, PI5P4K alpha inh 5, Tb PGK inh 7% and PI4K2A block -2.
Screening Cc1ccc(NC(=O)COc2ccc(Cl)cc2Cl)cc1S(=O)(=O)N1CCOCC1 returned Pin1 inhibitor 4%, Tb PFK inh-1 inconclusive, PI5P4K alpha inh 9, Tb PGK inh -1%, PI4K2A block 0, TbPFK ATP inconclusive and Tb PFK inh-2 inconclusive.
Screening O=C(Nc1cccc(C(=O)N2CCN(c3cccc(Cl)c3)CC2)c1)c1ccccc1 returned Pin1 inhibitor 4%, Tb PFK inh-1 inconclusive, PI5P4K alpha inh -8, PI4K2A block 1, TbPFK ATP inconclusive and Tb PFK inh-2 inconclusive.

Screening data: PubChem BioAssay, National Center for Advancing Translational Sciences (NCATS)
